Drawing on PubChem BioAssay (EPA / NIEHS), this text covers outcome and AC50 for 24 molecules.

A word on the AC50: it is the midpoint of the concentration-response curve, whichever way the signal moves.

A short description of experiment [1]: IUF_NPC2-5_viability_120hr: Viability Assessment at 120 hours in the Leibniz Research Institute for Environmental Medicine (IUF) Neural Progenitor Cell Migration and Differentiation Assay (NPC2-5) (AID 2284312). In a few lines: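 Alamar blue resorufin fluorescence read after 5 days of differentiation, with compound present from day 0 and replenished at day 3. Primary hNPC spheres on laminin-coated plates, 37C; seven concentrations plus solvent control, fitted against DMSO.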

A short description of experiment [2]: CCTE_Mundy_HCI_iCellGluta_NOG_NeuriteLength: CCTE's Neurite Outgrowth Assay in iCellGluta cells for Neurite Length, Mundy Lab (AID 2284318; active means hit-call score of the fitted dose curve at least 0.9, where 1 is the maximum). In outline: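 Automated high-content imaging of betaIII-tubulin (Alexa Fluor-488) and Hoechst-stained cells gave neurite length, normalized to the DMSO baseline.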
A short description of experiment [3]: CCTE_Deisenroth_5AR_NBTE_donor: CCTE's 5alpha-reductase NanoBRET Target Engagement Assay […], Deisenroth Lab (AID 2284319). As to conditions: actives raise or lower the signal. In outline: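 SRD5A2-NanoLuc, HEK293T, 20 h expression. Chemical 10 nM - 29.9 uM, 8 conc, duplicate; 3 h preincubation + 2 h testosterone tracer. Nano-Glo substrate plus extracellular NanoLuc inhibitor; donor lum 460 nm. DMSO baseline, bidirectional fit.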
Background: In BRET a luciferase serves as donor, and the signal depends on an acceptor being close.

Experiment [4] in a line: CCTE_Deisenroth_5AR_NBTE_acceptor: CCTE's 5alpha-reductase NanoBRET Target Engagement Assay - Autofluorescence Screen, Deisenroth Lab (AID 2284321).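 Further: compound fluorescence in the acceptor channel under 460 nm excitation flags autofluorescence artifacts.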 The settings on record: actives raise or lower the signal. In outline:
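HEK293T cell-based NanoBRET assay read 5 h after dosing; this acceptor channel serves as an autofluorescence artifact screen. Chemicals at nominal 100 uM were scanned in three independent runs (n=3), excitation 460 nm. Fitting was bidirectional versus DMSO baseline.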

A short description of experiment [5]: VALA_TUBIPS_Antagonist_TubuleLength: VALA Sciences human iPS-derived Endothelial Tubule Formation (TUBIPS) Antagonist Assay (AID 2284313; active means hit-call score of the fitted dose curve at least 0.9, where 1 is the maximum). The protocol:
VALA_TUBIPS_Agonist is a cell-based, multiplexed assay that uses human iPS-derived endothelial cells (iPSC). Measurements were taken 72 hours after chemical dosing in a 96-well plate.VALA_TUBIPS_Antagonist_TubuleLength is the one of two assay components measured from the VALA_TUBIPS_Antagonist assay. It is designed to make measurements of tubulogenesis, a form of morphology reporter, as detected with fluorescence intensity signals by HCS Fluorescent Imaging technology. This VALA_TUBIPS_Antagonist assay was designed to detect chemical suppression of tubulogenesis, i.e. antagonism.Data from the assay component VALA_TUBIPS_Antagonist_TubuleLength was analyzed at the endpoint, VALA_TUBIPS_Antagonist_TubuleLength, in the positive analysis fitting direction relative to DMSO as the negative control and baseline of activity. Using a type of morphology reporter, loss-of-signal activity can be used to understand developmental effects. To generalize the intended target to other relatable targets, this assay endpoint is annotated to the neurodevelopment intended target family, where the subfamily is tubulogenesis.
[…]

Experiment [6] deals with TTR (gene 7276). As to the kind of experiment: CCTE_GLTED_hTTR_0.5uM: CCTE's human Transthyretin (hTTR) Inhibition Assay, with 0.5uM TTR, Great Lakes Toxicology and Ecology Division (GLTED) Lab (AID 2284320). The protocol:
CCTE_GLTED_hTTR is a cell-free, single-readout assay designed to test the chemicals' ability to displace T4 from the human transthyretin (TTR) protein. TTR (at 0.125uM or 0.5uM) is incubated in presence of test chemical for 2 hours during which disrupting chemicals displace ANSA from the TTR protein. Results read fluorescence at 380 excitation and 475 emission.CCTE_GLTED_hTTR_0.5uM is the assay component measured from the CCTE_GLTED_hTTR assay. It is designed to make measurements of fluorescent polarization, using a form of binding reporter, as detected with Fluorescence signals by Fluorescence technology.Data from the assay component CCTE_GLTED_hTTR_0.5uM was analyzed at the assay endpoint CCTE_GLTED_hTTR_0.5uM in the positive analysis fitting direction relative to DMSO as the negative control and baseline of activity. Using a type of binding reporter, loss-of-signal activity can be used to understand a chemical's ability to displace T4 from transthyretin. To generalize the intended target to other relatable targets, this assay endpoint is annotated to the 'transporter' intended target family, where the subfamily is 'hormone carrier protein'.

Experiment [7] concerns IYD (gene 389434). In words: CCTE_GLTED_hIYD: CCTE's human Iodotyrosine Deiodinase (xIYD) Inhibition Assay, Great Lakes Toxicology and Ecology Division (GLTED) Lab (AID 2284317; active means hit-call score of the fitted dose curve at least 0.9, where 1 is the maximum;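 further: cell-free human IYD enzyme made in baculovirus insect cells; iodide freed from monoiodotyrosine measured by cerium arsenite color change at 420 nm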). In outline:
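Human IYD expressed in a baculovirus-insect cell system was incubated 3 h with monoiodotyrosine and test chemical. Released iodide, separated on Dowex columns, was quantified by the Sandell-Kolthoff reaction at 420 nm; plates were normalized to MNT and DMSO/NaOH controls.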

Experiment [8] in a line: VALA_MIGHUV2_Bcatenin: VALA Sciences human Umbilical Vein Endothelial Cell Migration (MIGHUV) Assay, Nuclear Translocation of beta-Catenin after Recovery (AID 2284315; active means hit-call score of the fitted dose curve at least 0.9, where 1 is the maximum). In a few lines: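 HUVEC (4000 cells/well) scratch-wounded, dosed within 30 min over 6 concentrations in triplicate, recovered 24 h. After fixation, Hoechst and anti-beta-catenin immunofluorescence imaged for nuclear CTNB. Gain of signal versus 0.1% DMSO.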

Experiment [9] can be described thus: VALA_MIGHUV2_WoundArea: VALA Sciences human Umbilical Vein Endothelial Cell Migration (MIGHUV) Assay, Area of Scratch Wound after Recovery (AID 2284316; active means hit-call score of the fitted dose curve at least 0.9, where 1 is the maximum). In outline:
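HUVEC seeded at 9000 cells/well, scratched after 24 h; test chemical added within 30 min, 6-point concentration response in triplicate (0.1% DMSO vehicle). After 24 h wound recovery, cells fixed and Hoechst-stained nuclei in wound area imaged; Cytochalasin D reference control.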

Experiment [10] in a line: VALA_MIGHUV2_CellCount: Viability Assessment in the VALA Sciences human Umbilical Vein Endothelial Cell Migration (MIGHUV) Assay, Area of Scratch Wound after Recovery (AID 2284314; active means hit-call score of the fitted dose curve at least 0.9, where 1 is the maximum). In outline:
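Scratch-wounded HUVEC monolayers received test chemical within 30 min, 6-point concentration response in triplicate, 0.1 % DMSO vehicle. After 24 h wound recovery, fixed cells were Hoechst-stained and nuclei imaged; loss of signal versus DMSO indicates reduced viability.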

The structures appear in SMILES notation. Inconclusive results are not listed. Activity calls are given as the source filed them. How the source made its calls, unless noted: active means hit-call score of the fitted dose curve at least 0.9, where 1 is the maximum; inactive means score below 0.9.

Take `CCCCOC(=O)c1ccccc1C(=O)OCc1ccccc1`: the call in [1] and in experiment [2] was inactive.
Turning to `[O-][Cl+]O`, the outcome in experiment [1] was inactive. Further, the half-maximal activity concentration (AC50) in experiment [2] was 24 µM (active).
The like results for `COP(=S)(OC)SCN1C(=O)c2ccccc2C1=O` were, in that order, “inactive” and 92.2 µM (active).
On to `CN(C)[C@@H]1C(=O)C(C(N)=O)=C(O)[C@@]2(O)C(=O)C3=C(O)c4c(O)cccc4[C@@](C)(O)[C@H]3C[C@@H]12`, for which the concentration at half-maximal activity (AC50) in experiment [2] was 23.3 µM (active).
Consider `COC(=O)Nc1nc2ccccc2[nH]1`, for which the AC50 in experiment [1] is 12.5 µM (active). For the same molecule, in experiment [2], the result was inactive.
Consider `c1ccc2c(c1)-c1cccc3cccc-2c13`, for which the molecule was called inactive in experiment [3] and in experiment [4].
For the molecule `CC(C)(C)C(O)(CCc1ccc(Cl)cc1)Cn1cncn1` (stereo unspecified), the molecule was called inactive in experiment [1].
For the molecule `CC(C)COC(=O)c1ccccc1C(=O)OCC(C)C`, the call in experiment [1] and in experiment [2] was inactive.
For `C[C@]12C=CC3=C4CCC(=O)C=C4CC[C@H]3[C@@H]1CC[C@@H]2O`, the result in [3] and in experiment [4] was inactive.
Turning to `Oc1ccc2ccc3cccc4ccc1c2c34`, the molecule was called inactive in [5].
Regarding `Nc1ccc(N=Nc2ccccc2)cc1`, the concentration at half-maximal activity (AC50) in experiment [3] is 23.8 µM (active). Moreover, the call in [4] was inactive.
As for `CNC(=O)Oc1cccc2c1OC(C)(C)C2`, the result in experiment [1] was inactive. For the same molecule, in experiment [2], the concentration at half-maximal activity (AC50) was 49.6 µM (active).
With `CCNS(=O)(=O)C(F)(F)C(F)(F)C(F)(F)C(F)(F)C(F)(F)C(F)(F)C(F)(F)C(F)(F)F`, the AC50 in experiment [6] was 1.54 µM (active).
Turning to `Clc1ccc(C(c2ccc(Cl)cc2)C(Cl)(Cl)Cl)cc1`, the AC50 in [7] is 35.2 µM (active).
For the molecule `CO[C@@H]1[C@H](OC(=O)NC(=O)CCl)CC[C@]2(CO2)[C@H]1[C@@]1(C)O[C@@H]1CC=C(C)C`, the result in [5] and in experiment [9] was inactive. Also, in experiment [8], the AC50 was 0.00129 µM (active).
On to `O=P(OCCCl)(OCCCl)OCCCl`, for which the result in experiment [1], in experiment [5] and in experiment [10] was inactive.
Turning to `OCCOCCO`, the outcome in experiment [1] was inactive.
Take `CCCCCCCCn1sccc1=O`: the half-maximal activity concentration (AC50) in experiment [3] is 72.7 µM (active); in experiment [4], 73.2 µM (active).
For `Cc1cc(N=Nc2ccccc2C)ccc1N`, in that order: 40.6 µM (active) and 38.4 µM (active).
With `Cc1ccc(N)c(N)c1`, the call in experiment [3] was inactive. The AC50 in [4] is 50 µM (active).
For the molecule `COc1cc(C=O)cc2c1[C@H](COC(N)=O)[C@]1(OC(C)=O)ON2C[C@H]2[C@@H]1N2C(C)=O`, the outcome in experiment [3] and in experiment [4] was inactive.
`[Cl-].[Cl-].[Hg+2]`: the half-maximal activity concentration (AC50) in [3] is 74.8 µM (active); in experiment [4] it was 73.3 µM (active).
Turning to `CC(C)(O)c1cnn2c(-c3ccc(F)c(-c4c(F)cccc4C#N)c3)cnc2n1`, the result in experiment [3] and in experiment [4] was inactive.
For `CCC[CH2][Sn]([Cl])([CH2]CCC)[CH2]CCC`, the AC50 in experiment [1] was 0.393 µM (active); in experiment [2], 0.163 µM (active); in experiment [3] it was 4.88 µM (active); in experiment [4] it was 4.25 µM (active).
